Laboratory results taken from the supplement of paper PMC12350171.
Where a name gives a salt, the structure may show the parent alone. Values without a mark were called inactive.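 How the source made its calls: active = normalised median growth AUC below 0.1 of DMSO control; inactive = AUC 0.1 or higher.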

Legend:
Experiment in all cases: growth AUC normalised to DMSO control (median) (fraction of control); higher = less growth inhibition, active = hit call of the paper
Conditions in all cases: 20 µM
P. vulgatus RND KO = system: P. vulgatus RND KO
Summary of the method: (§1)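 Each strain went through two overnight passages under anaerobic conditions before growth in mGAM in 96-well plates, starting at OD578 0.01, with each compound from the approved-drug library at 20 μM and 1% DMSO. Inside an anaerobic incubator, OD578 was recorded every hour for 24 h. Growth curves were cut off at entry into stationary phase, and the area under the curve was calculated by the trapezoidal rule and normalised to vehicle wells on the same plate. Reported values are medians of three biological replicates.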

P. vulgatus WT = system: P. vulgatus WT
Summary of the method: as §1

[1] = system: S. enterica typhimurium WT
Summary of the method: as §1

[2] = system: S. enterica typhimurium tolC KO
Summary of the method: as §1
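Further: active when median AUC fell below 0.1.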

Row | Compound | growth AUC normalised to DMSO control (P. vulgatus RND KO) | growth AUC normalised to DMSO control (P. vulgatus WT) | growth AUC normalised to DMSO control [1] | growth AUC normalised to DMSO control [2]
1 | Cn1c(=O)cc(N2CCC[C@@H](N)C2)n(Cc2ccccc2C#N)c1=O [Alogliptin benzoate] | 0.981 | 0.971 | 0.991 | 0.992
2 | CC(C)c1nc(CN(C)C(=O)N[C@H](C(=O)N[C@@H](Cc2ccccc2)C[C@H](O)[C@H](Cc2ccccc2)NC(=O)OCc2cncs2)C(C)C)cs1 [Ritonavir] | 1.04 | 1.04 | 0.998 | 0.97
3 | CC(C(=O)O)c1ccc(CC2CCCC2=O)cc1 (stereo not drawn) [Loxoprofen] | 1.01 | 1.01 | 1.01 | 1.01
4 | Oc1ccc(C2CNCCc3c2cc(O)c(O)c3Cl)cc1 (stereo not drawn) [Fenoldopam] | 0.995 | 0.992 | 0.985 | 0.978
5 | N=c1ccn2c(n1)O[C@H]1[C@H](O)[C@@H](CO)O[C@H]12 [Ancitabine hydrochloride] | 0.971 | 0.978 | 1.01 | 0.991
6 | Nc1nc2[nH]cnc2c(=S)[nH]1 [Tioguanine] | 1.01 | 1 | 0.907 | 0.876
7 | CCOC(=O)c1c(N)sc2c1CCN(Cc1ccccc1)C2 [Tinoridine hydrochloride] | 0.91 | 0.852 | 0.989 | 0.969
8 | CCc1ccc(C(=O)C(C)CN2CCCCC2)cc1 (stereo not drawn) [Eperisone Hydrochloride] | 1.03 | 1.04 | 1 | 0.989
9 | Cc1ccc(C(=O)c2cc(O)c(O)c([N+](=O)[O-])c2)cc1 [Tolcapone] | 0.474 | 0.0123 (active) | 0.993 | 0.91
10 | O=C1[C@@H]2[C@H]3CC[C@H](C3)[C@@H]2C(=O)N1CCCCN1CCN(c2ncccn2)CC1 [Tandospirone] | 1.07 | 1.05 | 1.01 | 0.996
11 | CC(=O)[C@@]12O[C@](C)(c3ccccc3)O[C@@H]1C[C@H]1[C@@H]3CCC4=CC(=O)CC[C@]4(C)[C@H]3CC[C@@]12C [Algestone acetophenide] | 0.955 | 0.983 | 1 | 0.993
12 | COc1ncnc(NS(=O)(=O)c2ccc(N)cc2)c1OC [Sulfadoxine] | 0.981 | 0.982 | 0.99 | 0.993
13 | Brc1c(NC2=NCCN2)ccc2nccnc12 [Brimonidine L-tartrate] | 0.994 | 1.02 | 0.999 | 1.01
14 | O=C(O)CCNC(=O)c1ccccc1 [Betamipron] | 1 | 1.04 | 0.998 | 0.807
15 | CC(=O)Nc1ccc(CC(=O)O)cc1 [Actarit] | 0.953 | 1.01 | 1 | 0.991
16 | CC(C)(C)c1ccc(C(=O)CCCN2CCC(OC(c3ccccc3)c3ccccc3)CC2)cc1 [Ebastine] | 0.999 | 1.01 | 1.01 | 0.97
17 | CCCCS(=O)(=O)N[C@@H](Cc1ccc(OCCCCC2CCNCC2)cc1)C(=O)O [Tirofiban hydrochloride] | 0.994 | 0.99 | 0.989 | 0.964
18 | C[N+](C)(C)C[C@H](O)CC(=O)[O-] [Levocarnitine] | 0.998 | 1.04 | 0.998 | 1
19 | CCc1oc2ccccc2c1C(=O)c1cc(I)c(O)c(I)c1 [Benziodarone] | 0.647 | 0.606 | 0.999 | 0.815
20 | CC(=O)Oc1ccc(C(=C2CCCCC2)c2ccc(OC(C)=O)cc2)cc1 [Cyclofenil] | 0.903 | 0.904 | 0.997 | 0.972
21 | C[C@H](N[C@@H](CCc1ccccc1)C(=O)O)C(=O)N1CCC[C@H]1C(=O)O [Enalaprilat dihydrate] | 0.99 | 0.986 | 0.992 | 0.995
22 | Cc1ccc(S(=O)(=O)NCl)cc1 [Chloramine-T hydrate] | 1 | 0.997 | 0.996 | 1
